Measurements as given in PubChem BioAssay (NCI).
The panel holds about 79,000 compounds, 15% with a hit somewhere; the sample as a whole holds those more often. A number with no mark means an inactive call. Calls of active or inactive are those of the source. No stated cut-off is given here; in the data, active means growth inhibition above about 70%; inactive means the rest.

What was measured:
[1] = NCI Yeast Anticancer Drug Screen. Data for the rad50 strain (AID 155);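 further: 0% = growth of vehicle-only cultures of the same strain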; conditions: S. cerevisiae rad50 strain growth inhibition, stronger effect = higher value; at 50.0 µM unless noted
Procedure, shortened: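 Compounds were tested on a yeast strain with an engineered DNA damage repair alteration; the reported value is growth inhibition normalised to vehicle treatment.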

[2] = NCI Yeast Anticancer Drug Screen. Data for the mec2-1 strain (AID 157); conditions: S. cerevisiae mec2-1 strain, stronger effect = higher value; at 50.0 µM unless noted
Procedure, shortened: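 Yeast mec2-1 mutant treated with compound. Readout: growth inhibition vs vehicle controls.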

[3] = NCI Yeast Anticancer Drug Screen. Data for the sgs1 mgt1 strain (AID 161);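 further: 0% = growth of cultures given vehicle only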; conditions: S. cerevisiae sgs1 mgt1 strain, stronger effect = higher value; at 50.0 µM unless noted
Procedure, shortened: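 Read-out: growth inhibition vs vehicle controls. Cells: mutant yeast strain deficient in DNA damage repair.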

[4] = NCI Yeast Anticancer Drug Screen. Data for the cln2 rad14 strain (AID 165);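 further: 0% = growth equal to vehicle treated cultures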; conditions: S. cerevisiae cln2 rad14 strain, stronger effect = higher value; at 50.0 µM unless noted
Procedure, shortened: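 cln2 rad14 yeast strain; compound exposure; growth inhibition read vs vehicle controls.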

[5] = NCI Yeast Anticancer Drug Screen. Data for the bub3 strain (AID 167); conditions: S. cerevisiae bub3 mutant strain, stronger effect = higher value; at 50.0 µM unless noted
Procedure, shortened: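 Growth of a checkpoint-deficient yeast mutant is measured after compound exposure. Values represent inhibition relative to vehicle.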

[6] = NCI Yeast Anticancer Drug Screen. Data for the mlh1 rad18 strain (AID 175); conditions: S. cerevisiae mlh1 rad18 strain growth inhibition, stronger effect = higher value; at 50.0 µM unless noted
Procedure, shortened: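 Yeast w/ defined DNA-repair lesions; compound exposure; growth vs vehicle controls → % inhibition.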

SMILES | growth inhibition [1] | growth inhibition [2] | growth inhibition [3] | growth inhibition [4] | growth inhibition [5] | growth inhibition [6]
Nc1cccc(S(=O)(=O)NNc2cc(Cl)ccc2Cl)c1 | 98.7% (active) | 98.6% (active) | 98.8% (active) | 98.8% (active) | 98.3% (active) | 99% (active)
COc1ccccc1CN1CCCN(Cc2ccccc2OC)C1c1ccc(N(C)C)cc1 | 59.6% | 32.6% | 32.5% | 22.8% | 14.3% | 49.2%
CN(Cc1ccccc1Cl)C(=O)Nc1cccc(Cl)c1 | 61.5% | 78% (active) | 80.7% (active) | 80% (active) | 86.7% (active) | 90.2% (active)
O=C(NNC(=O)c1ccc2ccccc2c1)c1ccc(Cl)cc1 | -19.2% | -51% | -11% | 3.55% | -13.6% | -9.75%
C=CCNC(=S)N/C=C(\C#N)C(N)=O | -24.4% | -40.3% | -27.2% | -7.15% | -12.6% | -41.5%
CCN(CC)CCn1c2cc3c(cc2c(=O)c2cccnc21)OCO3 | -18.1% | -17.6% | -29.4% | 13.8% | -34% | 24.1%
NC(CCO)P(=O)(O)O (stereo not given) | 13.3% | -6.05% | -20.2% | -55.7% | 2.05% | -4.6%
CCOc1ccc(C(=O)C[N+]2(CCc3ccccc3)CCOCC2)cc1 | -12.9% | 6.3% | 11.6% | 6.2% | -0.7% | 41%
CC(/C(=N/O)c1ccccc1)N1C(=O)c2ccccc2C1=O (stereo not given) | -31.1% | -12.9% | -4.5% | -27.1% | -3.95% | 5.7%
C[N+](C)=c1nc(N2CCOCC2)ss1 | 1.95% | 0.65% | 6.8% | 8.95% | -63.4% | -16.9%
Cc1nc(-c2ccc(Cl)cc2)cn2c1nc1ccccc12 | -5.5% | -0.1% | 8.2% | -15.1% | 47.5% | -10.3%
O=C(O)C1Cc2c([nH]c3ccccc23)CN1 (stereo not given) | 8.45% | -10.9% | 11.6% | 2.25% | 24.1% | 9.25%
O=S1(=O)OCCOS(=O)(=O)C1(Br)Cc1ccccc1 | -67.7% | -40.6% | -37.5% | -40.4% | -63.8% | -24.2%
COC(=O)c1cc2c(cc1/C=C/C=O)OCO2 | -20% | -15.8% | -19.4% | -27.9% | -11% | 13.8%
CCCCCCCOC(=O)C1(O)CCCCC1 | 6.1% | 1.25% | 6.65% | 32.5% | 16.8% | -16.6%
Cc1cc(N)ccc1-c1cc(C)c(N)c(C)c1C | -39.4% | -21.9% | -7.8% | 13.2% | -18.7% | -15.1%
Oc1ccccc1C1CCCC1 | 5.55% | -10% | -4.75% | 3.7% | 0.25% | -2.45%
O=C(O)c1ccccc1-c1ccccc1 | -19.2% | -36.1% | -12.4% | 4.3% | -15.3% | -1.9%
c1ccc2nc3c(cc2c1)c1c(c2ccccc23)CCCC1 | 11.2% | -10.5% | 20.4% | -25.4% | -14.6% | 22.9%
O=C(Cc1ccccc1)NCc1ccco1 | -3.25% | 8.55% | -11.6% | -10.9% | -7.45% | 7.3%

SMILES | growth inhibition [1] | growth inhibition [2] | growth inhibition [3] | growth inhibition [4] | growth inhibition [5] | growth inhibition [6]
Clc1cccc(C2SCc3nc4ccccc4n32)c1 (stereo not given) | 17% | -3.95% | 46.1% | 15.3% | 5.9% | 32.1%
Nc1ccccc1SC(CC(=O)c1ccc(-c2ccccc2)cc1)c1ccco1 (stereo not given) | -18.4% | -30.6% | 17% | -9.2% | -7.6% | -31.7%
COc1ccc2nc3cc([N+](=O)[O-])ccc3c(NCCCN(C)C)c2c1 | 7.05% | -1.9% | 45.4% | 20.9% | 8.25% | 5.4%
C/C(=C\CNc1nc(Cl)nc2nc[nH]c12)CO | -12.3% | -5.6% | -32.6% | 3.6% | -0.4% | -8.4%
O=C(Nc1cccc(Cl)c1)Oc1c([N+](=O)[O-])cc(Cl)cc1[N+](=O)[O-] | 13.2% | 6.75% | 21.1% | -12% | 0.15% | 28.3%
CC1=CC(C)(C)N(C)C(N)=N1 | -4.45% | -3.1% | -5.3% | -43.2% | -2.65% | -1.75%
C/C(=C/CC1=C(O)c2ccccc2C(=O)C1=O)CO | 23% | 32.9% | 51.7% | 32.8% | 26% | 33.8%
COCCOC(=O)c1ccc(C)cc1 | 9.8% | 17.8% | 10.6% | 14.8% | 12.1% | 8.1%
CC[O-].CC[O-].CN(C)c1ccc([O-])cc1.CN(C)c1ccc([O-])cc1.[Ti+4] | -29.9% | 9.5% | 2.2% | 20.2% | -9.15% | -1.8%
Cc1cccc(Nc2nc(C)nc3[nH]cc(-c4ccccc4)c23)c1 | -14.7% | -12.6% | -10.9% | -53.2% | -15.5% | -7.95%
CCN(CC)Cc1c(/C=C\c2cc(OC)c(OC)c(OC)c2)ccc(OC)c1O | -7.05% | 4.4% | 14.1% | 9.55% | 15.3% | -64%
CCCCCC(=O)OCCSCCOC(=O)CCCCC | 4.55% | 1.3% | -5.85% | -39.1% | 10.8% | 0.2%
CC(CC(=O)c1ccccc1)[N+](=O)[O-] (stereo not given) | -10.6% | -6.35% | -3.3% | -12.6% | -7.85% | 15.8%
ClC1c2cccc3cccc(c23)C1Cl (stereo not given) | 6.95% | 8.75% | -0.6% | 4.45% | 7.5% | 10.7%
CC12OC3(C)C4CC1C1(C)OC4(C)C3C(O)C21 (stereo not given) | -0.8% | 4.8% | -3.7% | -16.6% | -6.5% | 10.3%
O=C(NCc1ccco1)Nc1ccccc1C(F)(F)F | 2.3% | 0.2% | 18.5% | 19.6% | 20.4% | 17.1%
[Cu+2].[NH-]CC(=O)NC(Cc1ccccc1)C(=O)O.[NH-]CC(=O)NC(Cc1ccccc1)C(=O)O (stereo not given) | 30.9% | 2.4% | 10.6% | 17.5% | 0.9% | 10.6%
O=S1(=O)OCCOS(=O)(=O)C1Cc1nc2ccccc2[nH]1 | 3.25% | 15.8% | 1.25% | 56.9% | -0.05% | 37.1%
COC(=O)N1C=NC2C3(C)C(C)=C(C)C3(C)C21C (stereo not given) | 0.35% | -3.55% | -4.1% | -24.9% | -0.4% | -7.45%
COc1ccc2c(c1)c(C)cc[n+]2C | -3.3% | 8.5% | -5.9% | -9.65% | -3.05% | -19.3%
